Structures are written as SMILES. Screen size: about 290,000 compounds; about 4,200 (1.4%) were called active. Only a selection was taken, and actives are over-represented in it overall. A number with no mark means an inactive call.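 How the source made its calls: active means binding response more than 3 SD above or below the average of its plate-row segment, actives on both sides; inconclusive means wells at one plate position flagged as instrument error; inactive means the rest.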

Mitogen-activated protein kinase kinase kinase 3 (Homo sapiens), sequence (Q99759 whole entry, looked up): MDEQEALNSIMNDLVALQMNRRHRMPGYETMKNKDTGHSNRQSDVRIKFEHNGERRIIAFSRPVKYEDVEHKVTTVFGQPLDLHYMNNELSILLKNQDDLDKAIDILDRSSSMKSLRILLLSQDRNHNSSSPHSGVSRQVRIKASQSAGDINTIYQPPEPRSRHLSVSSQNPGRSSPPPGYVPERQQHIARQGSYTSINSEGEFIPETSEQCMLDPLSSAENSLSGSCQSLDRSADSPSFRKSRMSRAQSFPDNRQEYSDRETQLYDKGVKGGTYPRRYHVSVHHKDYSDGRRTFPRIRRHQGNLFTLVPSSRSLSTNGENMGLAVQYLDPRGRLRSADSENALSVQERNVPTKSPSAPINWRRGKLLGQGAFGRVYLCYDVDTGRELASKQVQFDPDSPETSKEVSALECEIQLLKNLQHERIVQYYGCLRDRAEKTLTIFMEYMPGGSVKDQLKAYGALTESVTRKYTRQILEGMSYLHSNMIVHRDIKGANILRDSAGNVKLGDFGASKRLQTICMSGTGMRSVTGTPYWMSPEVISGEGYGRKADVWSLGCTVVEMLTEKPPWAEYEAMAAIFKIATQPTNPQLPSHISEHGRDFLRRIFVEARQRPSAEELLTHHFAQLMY

This test concerns the target Mitogen-activated protein kinase kinase kinase 3 (Homo sapiens) (UniProt Q99759). In words: compounds raising or lowering MEK5 association with MEKK3 PB1 – biochemical, wildtype MEKK3, multiplex bead flow cytometry, Alexa488-MEK5, primary screen (AID 1529).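 Further: Alexa488 bead fluorescence after subtracting the streptavidin-only scavenger bead signal.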 Conditions: bead-based flow cytometry, Alexa488-MEK5 binding to MEKK3; at 10 µM; actives lie on both sides; 0 = blocked by unlabeled MEK5, 100 = vehicle. On the technique in general: In flow cytometry, cells or beads pass a laser one at a time.
As for `Cc1ccccc1NC(=O)N1CCCC1C(=O)NCc1ccccc1` (configuration not stated), the binding response (% of control) is 114%.

Regarding `COc1ccc(-c2[nH]ncc2CN(C)Cc2cc(C)[nH]n2)c(F)c1`, the binding response (% of control) is 102%.

As to `COc1ccccc1CNC(=O)C1CCN(C(=O)[C@@H]2Cc3ccccc3CN2)CC1`, the binding response (% of control) was 101%.

As to `O=C(Cc1ccccc1)NNS(=O)(=O)c1ccc([N+](=O)[O-])cc1`, the binding response (% of control) is 95%.

Take `COc1ccc2c(c1)CCNC2Cc1ccc(OC)c(O)c1` (configuration not stated): the binding response (% of control) was 98%.

With `CC1CCCC(C)N1C(=O)CSc1nnnn1C1CCCC1` (configuration not stated), the binding response (% of control) is 101%.

Take `CCOC(=O)c1ccccc1NC(=O)c1c(N)n(C)c(=O)[nH]c1=O`: the binding response (% of control) was 103%.

Regarding `C=CCn1c(-c2ccc3[nH]c(C)c(C)c3c2)n[nH]c1=S`, the binding response (% of control) was 105%.

Regarding `C=C1CCN([C@@H](Cc2ccccc2)C(=O)N2CCOCC2)S(=O)(=O)c2ccccc21`, the binding response (% of control) is 105%.

As to `CCOC(=O)C1CCN(C(=O)c2ccccc2N(C)S(=O)(=O)c2ccccc2)CC1`, the binding response (% of control) is 105%.

As to `N#C/C(=C\C1=C(N2CCOCC2)C(=C\c2ccccc2)/CC1)C(=O)Nc1ccccc1F`, the binding response (% of control) was 8% [inhibitor] (active).

On to `COC(=O)C1=NN(c2ccccc2)C2C(=O)N(c3ccccc3OC)C(=O)C12` (configuration not stated), for which the binding response (% of control) was 139% (active).

`CCO[C@H]1OC(C(=O)N2CCCCCCC2)=C[C@@H](c2ccc(C(F)(F)F)cc2)[C@@H]1CCCO`: the binding response (% of control) was 107%.

As to `Cc1cc(S(=O)(=O)NCC(C)C)ccc1OCC(=O)NC1CC1`, the binding response (% of control) is 102%.

`Cc1cccc(N2CCN(S(=O)(=O)c3ccc(-c4cc(C)no4)s3)CC2C)c1` (configuration not stated): the binding response (% of control) is 97%.

Take `CCOC(=O)/C=C/c1ccc(C(F)(F)F)cc1S(=O)(=O)NC(C)(C)C`: the binding response (% of control) is 100%.

For `COc1cc(OC)c(C(=S)N2CCCC2)cc1OC`, the binding response (% of control) is 104%.

For the compound `C/C(=N\Nc1ncc(Cl)cc1Cl)c1cccs1`, the binding response (% of control) was 103%.

As for `C=CCn1c(C(C)NC(=O)CC)nc2ccccc21` (configuration not stated), the binding response (% of control) is 94%.

Take `N/C(=N\OS(=O)(=O)c1cccc([N+](=O)[O-])c1)c1ccncc1`: the binding response (% of control) was 145% (active).

In the case of `O=C(Nc1ccc2oc(-c3ccc4ccccc4c3)nc2c1)c1cccs1`, the binding response (% of control) is 121%.

Regarding `CCC(CC)c1nnc(NC(=O)C2CCN(C(=O)c3ccco3)CC2)s1`, the binding response (% of control) was 102%.

For the compound `COc1ccc(CNc2nc3c(c(=O)[nH]c(=O)n3C)n2Cc2ccccc2)cc1`, the binding response (% of control) is 104%.

As to `O=C1C=CC(=O)N1c1ccc(N2CCCCC2)cc1`, the binding response (% of control) is 49% [inhibitor] (active).

With `O=c1c2ccccc2c(-c2ccc(Br)cc2)nn1Cc1ccccc1`, the binding response (% of control) was 109%.

Consider `COC(=O)c1ccc(S(=O)(=O)NCc2ccccc2)n1C`, for which the binding response (% of control) was 78%.

For the compound `CC(C)c1cc(C(N)=O)c(NC(=O)c2cccc(COc3ccc(Br)cc3)c2)s1`, the binding response (% of control) is 104%.

As for `Cc1[nH][nH]c(=O)c1C(c1ccc2c(c1)OCO2)c1c(C)[nH][nH]c1=O`, the binding response (% of control) is 102%.

Consider `Cc1cc(C)cc(NC(=O)NCc2ccccn2)c1`, for which the binding response (% of control) was 101%.

As to `COC(=O)c1ccccc1NC(=O)C1(S(=O)(=O)c2ccc(Cl)cc2)CC1`, the binding response (% of control) is 102%.

As for `NC(=S)N/N=C/c1coc2cc(Cl)ccc2c1=O`, the binding response (% of control) is 92%.

`Cn1cccc1/C=N/NC(=O)CNc1cccc2ccccc12`: the binding response (% of control) was 103%.

Regarding `O=C(O)C1CCN(c2ccc([N+](=O)[O-])cc2[N+](=O)[O-])CC1`, the binding response (% of control) is 49% [inhibitor] (active).

For the compound `Cc1nnc(SCc2cccc(Cl)c2)n(N)c1=O`, the binding response (% of control) was 98%.

For `O=C(Cc1cccc2ccccc12)Nc1ccc2oc(-c3ccccc3)nc2c1`, the binding response (% of control) is 129% (active).

In the case of `Cc1cc(C)nc(NS(=O)(=O)c2ccc(N3C(=O)C4CCCCC4C3=O)cc2)n1` (configuration not stated), the binding response (% of control) is 101%.

In the case of `COc1ccc(CCn2c(NN=C3CCCC3)nc3c2c(=O)[nH]c(=O)n3C)cc1`, the binding response (% of control) is 44% [inhibitor] (active).

On to `CCNC(=O)c1cnn(-c2ccccc2)c1-c1ccccc1`, for which the binding response (% of control) is 103%.

Turning to `CCCC(=O)N1c2ccccc2NC2=C(C(=O)CCC2)C1c1ccc(F)cc1` (configuration not stated), the binding response (% of control) was 100%.

Consider `FC(F)Oc1ccc(NC(=S)NCc2ccco2)cc1Cl`, for which the binding response (% of control) is 99%.

For `CCN1/C(=C\c2ccc3ccccc3[n+]2CC)Sc2cc(C)ccc21`, the binding response (% of control) is 70% [inhibitor] (active).

Take `COc1ccc(S(=O)(=O)N2CN(CCc3ccc(OC)c(OC)c3)c3nc4ccccc4nc32)cc1`: the binding response (% of control) was 64% [inhibitor] (active).

As for `CCCCc1ccc(NC(=S)NCCCN2CCOCC2)cc1`, the binding response (% of control) is 93%.

Regarding `Cc1ccc(OCC(=O)NCCCNC(=O)c2cccnc2)cc1C`, the binding response (% of control) was 99%.

For the compound `O=C(O)c1ccc2c(=O)n3c(nc2c1)/C(=C/c1ccc(OC(F)F)cc1OC(F)F)CC3`, the binding response (% of control) was 103%.

In the case of `C#CCOc1ccccc1/C=C1/C(=O)ON=C1C`, the binding response (% of control) was 110%.

For the compound `CN(CC(=O)Nc1ccc(F)cc1)C(=O)c1ccc(-c2ccc(Cl)cc2)o1`, the binding response (% of control) is 105%.
